Test results taken from article PMC5540273 (PLoS ONE, 2017).

How the values were obtained:
Conditions in all cases: concentration: 1 μM, replicates: in singlicate; n = 1
BTK = system: BTK
BUB1 = system: BUB1
CAMK1B = system: CAMK1B
CAMK1D = system: CAMK1D
CAMK1G = system: CAMK1G
CAMK1 = system: CAMK1
CAMK2A = system: CAMK2A
CAMK2B = system: CAMK2B
CAMK2D = system: CAMK2D
CAMK2G = system: CAMK2G
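Also: KINOMEscan kinase panel screen.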

SMILES	%Inh (BTK) [%]	%Inh (BUB1) [%]	%Inh (CAMK1B) [%]	%Inh (CAMK1D) [%]	%Inh (CAMK1G) [%]	%Inh (CAMK1) [%]	%Inh (CAMK2A) [%]	%Inh (CAMK2B) [%]	%Inh (CAMK2D) [%]	%Inh (CAMK2G) [%]
Cc1ccccc1-c1cc(-c2c[nH]nc2-c2ccccn2)ccn1 [GW680061]	3	35	0	16	0	9	0	0	0	11
CS(=O)(=O)CCNCc1nc(-c2ccc3ncnc(Nc4ccc5c(cnn5Cc5ccccc5)c4)c3c2)cs1.Cl.Cl [GW569716]	20	49	0	9	0	11	0	0	6	16
CC(=O)c1c(C)c2cnc(Nc3ccc(N4CCNCC4)cn3)nc2n(C2CCCC2)c1=O	0	0	0	2	0	0	0	0	0	0
CCn1c(-c2ccccc2)nc2cnccc21 [SB-733416]	0	2	44	8	0	0	0	0	0	0
c1ccc(-c2ccnc3[nH]ccc23)cc1 [SB-693578]	0	58	11	9	15	14	0	15	31	21
CC(C)c1cc(-c2ccc3c(N)n[nH]c3c2)nc(N)n1 [GSK2250882]	0	60	0	23	6	21	0	0	8	23
COc1ccc(CSc2nnc(-c3ccc4nccn4c3)o2)cc1C(F)(F)F	15	0	8	0	22	5	2	32	11	16
CNCc1ccc2nc(NC(=O)c3ccc(C(C)(C)C)cc3)cn2c1	32	26	33	1	0	1	4	2	1	12
Nc1ncnc2occ(-c3ccc4c(c3)CCN4C(=O)Cc3cc(F)ccc3F)c12 [GSK2645446]	0	0	0	8	9	6	0	0	14	20
COc1ccc(Nc2nccc(-c3ccc(NC(=O)c4cc5cc(F)ccc5[nH]4)cc3)n2)cc1 [GSK1229496]	0	29	26	0	6	0	0	0	3	34
CC(=O)c1cccc(NC(=O)NC2CCN(c3ccnc(Nc4ccc(F)cc4)n3)C2)c1 (centres unmarked) [GSK1379710]	0	33	39	16	7	20	0	0	4	32
CNc1nc(-c2ccc3c(N)n[nH]c3c2)cc(N2C[C@@H](C(=O)NC3CCCCC3)OC[C@H]2C)n1 [GSK2375584]	7	36	0	20	0	19	0	0	15	34
Cc1ccc(NC(=O)Nc2ccccc2)cc1-c1ccc(C(=O)Nc2ccncc2)cc1 [GSK1398471]	0	0	13	20	0	15	0	0	0	9
COc1ccc(Nc2nccc(N3CCC(NC(=O)C(C)c4ccc(Cl)cc4)CC3)n2)cc1 (centres unmarked) [GSK1379812]	0	6	32	23	13	25	0	0	14	36
CCc1ccc(-c2ccc3c(c2)-c2n[nH]cc2S(=O)(=O)N3C)cc1	0	0	0	0	0	0	0	0	21	5
Cn1cncc1-c1cc2c(Nc3ccc(OCc4ccccc4)cc3)ncnc2cn1 [GW281179]	0	34	25	14	0	20	0	0	12	36
Cc1ccccc1Cn1ccn2c(=O)cc(N3CCOCC3)nc12 [GSK2269905]	0	0	0	0	3	2	0	0	20	47
